The sample as a whole holds a higher share of hits than the screen did.
STK33 inh: blocks human STK33 kinase activity; inhibition, % at 12.5 µM; ADP-Glo luminescence, MBP substrate; hit rate 0.44% among 27,000; Q9BYT3; in the data active = inhibition above about 20%
Target sequence (Q9BYT3 whole entry, looked up): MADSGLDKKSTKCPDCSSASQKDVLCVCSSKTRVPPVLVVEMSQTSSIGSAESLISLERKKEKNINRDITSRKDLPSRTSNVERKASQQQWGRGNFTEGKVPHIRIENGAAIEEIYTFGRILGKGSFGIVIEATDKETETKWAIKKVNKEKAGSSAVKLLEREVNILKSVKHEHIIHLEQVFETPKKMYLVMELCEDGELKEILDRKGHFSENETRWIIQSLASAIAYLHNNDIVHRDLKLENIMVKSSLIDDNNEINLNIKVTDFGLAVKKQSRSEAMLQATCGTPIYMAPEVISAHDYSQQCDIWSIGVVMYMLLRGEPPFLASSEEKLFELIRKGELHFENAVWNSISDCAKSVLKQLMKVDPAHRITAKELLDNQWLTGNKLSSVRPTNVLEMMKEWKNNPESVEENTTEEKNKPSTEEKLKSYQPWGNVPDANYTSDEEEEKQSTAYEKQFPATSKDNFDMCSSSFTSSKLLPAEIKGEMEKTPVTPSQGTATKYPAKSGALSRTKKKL
p53 PUMA act: re-activators of the mutant p53 pathway | SW480 PUMA-promoter luciferase, p53 mutant reactivation | activation, % at 9.98 µM | hit rate 1.5% among 28,000; in the data active = activation above about 52%
MITF inh: blocks MITF activity. inhibition, % (test concentration not listed). TRPM1 promoter luciferase, luminescence, 24 h. hit rate 0.28% among 37,000; in the data active = inhibition above about 85%;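 note: human melanocyte line stably carrying TRPM1 promoter luciferase reporter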
NOMO-1 viab: STK33 inhibitor candidate reducing NOMO-1 cell viability; inhibition, % (test concentration not listed); hit rate 7.5% among 37,000; NOMO-1 AML viability, CellTiter-Glo luminescence, 72 h; in the data active = inhibition above about 80%
* = called active by the depositor; ? = inconclusive; . = no result given.

SMILES	STK33 inh	p53 PUMA act	MITF inh	NOMO-1 viab
C[C@H]1CN([C@@H](C)CO)C(=O)Cc2cc(NC(=O)Nc3ccc(C(F)(F)F)cc3)ccc2O[C@H]1CN(C)S(=O)(=O)c1ccc(F)cc1	-1	-57	46	115*
COC(=O)c1ccc(NC(=O)CN(C)S(=O)(=O)c2cc(Cl)ccc2Cl)cc1	-4	8	-2	-17
COC(=O)c1ccc(C)c(NC(=O)CN(c2ccc(F)cc2)S(C)(=O)=O)c1	-4	6	-4	98*
COC(=O)c1ccc(Cl)c(NC(=O)CN(c2ccc(I)cc2)S(C)(=O)=O)c1	2	3	22	120*
C[C@@H]1CN([C@H](C)CO)C(=O)Cc2cc(NC(=O)Nc3ccc4c(c3)OCO4)ccc2O[C@@H]1CN(C)Cc1ccc(-c2ccccc2)cc1	2	.	38	73
C#Cc1cccc(Nc2ncnc3cc(OC)c(OC)cc23)c1	23*	-62	71	96*
CS(=O)(=O)N(CC(=O)Nc1ccccc1C(F)(F)F)c1ccc(Cl)c(C(F)(F)F)c1	-6	-9	3	4
C=CC(C)(C)[C@@]12CC(=O)C(=O)N3/C(=C/c4cnc[nH]4)C(=O)N[C@]31N(OC)c1ccccc12	-2	-5	29	118*
C[C@@H]1CN([C@@H](C)CO)C(=O)c2cc(NC(=O)NC3CCCCC3)ccc2O[C@H]1CN(C)Cc1ccc(-c2ccccc2)cc1	.	.	-6	100*
Cc1cc(O)c(C=O)c2c1C(=O)Oc1c(C)c(O)c3c(c1O2)C(O)OC3=O (configuration not stated)	59*	.	5	-1
COc1cc(C(=O)Nc2cccc(-c3nc4ncccc4o3)c2)cc(OC)c1OC	30*	?	-41	34
CC1(C)Cc2nc3sc4c(=O)n(CC(=O)NCCc5ccccc5)cnc4c3cc2CO1	-4	12	3	-2
COc1cccc(C(=O)COc2cccc(NC(=O)c3ccc(Cl)c(Cl)c3)c2)c1	2	5	34	44
CCC(Sc1nnc(-c2ccccc2)n1-c1ccccc1)C(=O)Nc1ccc(Cl)cc1 (configuration not stated)	-1	-2	5	23
C[C@H](CO)N1C[C@H](C)[C@H](CN(C)Cc2ccc(-c3ccccc3)cc2)Oc2ccc(NS(=O)(=O)c3ccc(F)cc3)cc2C1=O	.	.	-7	41
COc1cccc(-c2cc(=O)c3cc(OC)ccc3o2)c1	7	-64	93*	59
Cc1ccc(-c2csc3nc4c5ccccc5c(NCCCN5CCOCC5)nn4c(=O)c23)cc1	3	2	-35	114*
CN(C)C(=O)COc1cc2oc(=O)c3c(c2cc1Cl)CCC3	.	.	-7	-6
C[C@H]1CN([C@@H](C)CO)C(=O)c2cc(NC(=O)Nc3ccccc3)ccc2O[C@@H]1CN(C)C(=O)Nc1ccc(C(F)(F)F)cc1	.	-7	8	4
C[C@H](CO)N1C[C@H](C)[C@H](CN(C)C(=O)Nc2ccc(C(F)(F)F)cc2)Oc2ccc(NC(=O)Nc3ccc(C(F)(F)F)cc3)cc2CC1=O	.	.	16	114*
CC(C)(C)Sc1nc2ccccc2[nH]c1=S	.	-9	.	.
COC(=O)c1sccc1NC(=O)COc1cccc(C)c1	1	11	-19	7
CNC(=O)c1ccccc1S(=O)c1cccc2cccc(C(=O)O)c12 (configuration not stated)	.	.	-7	5
C[C@H]1CN([C@@H](C)CO)C(=O)c2cc(NC(=O)NC3CCCCC3)ccc2O[C@@H]1CN(C)Cc1ccccc1	.	.	0	-1
O=C(COc1ccc2ccccc2c1Br)Nc1ccccc1C(=O)N1CCCCC1	-1	-2	29	34
SMILES	STK33 inh	p53 PUMA act	MITF inh	NOMO-1 viab
COc1ccc(/C=C/c2cc(O)cc(O[C@@H]3O[C@H](CO)[C@@H](O)[C@H](O)[C@H]3O)c2)cc1O	1	.	1	41
Cc1ccc(-c2csc3nnc(SCC(=O)c4ccc(Cl)c(Cl)c4)n23)cc1	1	-1	32	103*
C[C@H]1CN([C@@H](C)CO)C(=O)c2cccc(NC(=O)Nc3ccc(F)cc3)c2O[C@@H]1CN(C)Cc1ccccc1	.	.	-11	101*
C[C@@H]1CCCCO[C@@H](CN(C)Cc2ccc(Cl)c(Cl)c2)[C@@H](C)CN([C@H](C)CO)C(=O)c2cc(NC(=O)Nc3ccc(F)cc3)ccc2O1	5	.	17	134*
C=C1C(=O)O[C@H]2[C@H]1[C@@H](OC(=O)/C(C)=C/C)C(OC(C)=O)/C(C(=O)OC)=C\CC[C@@]1(C)O[C@H]21 (some centres not stated)	-2	.	45	119*
COC(=O)c1cc(NC(=O)CC2Sc3ccccc3NC2=O)cc(C(=O)OC)c1 (configuration not stated)	8	4	6	113*
N#Cc1ccccc1CSc1ncn[nH]1	-4	3	-17	7
C[C@H](CO)N1C[C@H](C)[C@H](CN(C)Cc2ccc(Cl)c(Cl)c2)Oc2ccc(NS(=O)(=O)c3ccccc3)cc2CC1=O	9	.	20	68
CCn1c(SCC(=O)Nc2ccc(Br)c(Cl)c2)nnc1-c1ccccc1O	-4	0	60	3
CC[C@]12CCCN3CCc4c(n(c5ccccc45)C(=O)C1)[C@@H]32	-1	0	-3	112*
C[C@H]1CN([C@@H](C)CO)C(=O)Cc2cc(NC(=O)CCC(F)(F)F)ccc2O[C@@H]1CN(C)S(=O)(=O)c1ccc(F)cc1	0	.	7	16
COc1ccc2oc3ccccc3c(=O)c2c1	61*	.	-15	?
O=C1c2cccc(O)c2C(=O)c2c(O)cccc21	27*	11	-4	42
C[C@@H]1CN([C@@H](C)CO)C(=O)c2cc(NC(=O)NC3CCCCC3)ccc2O[C@@H]1CN(C)Cc1ccc(Cl)c(Cl)c1	0	.	32	22
Cc1c(C)c(C)c(CSc2ccccc2N)c(C)c1C	.	.	-24	91*
CC1CC(NC(=S)NCc2csc3ccccc23)CC(C)(C)C1 (configuration not stated)	.	.	36	109*

Bioassay records (PubChem)
